pAkt inh: blocks phosphorylation of Akt; AID 651550; 0.32% of 360,000 active; activity change, % for hits at 50 µM; Neuro2A IGF-stimulated pAkt S473 HTRF, 20 min; hits give low values; in the data active means activity change below about -80%; inconclusive means mostly about -51% to -80%; further: on the % scale 0 is the no-effect control and ±100 the full control effect
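Neuro2A cells (4,500/well, DMEM with 0.5% FBS) were treated with compound at a single 50 µM final concentration, stimulated with 6 nM IGF for 20 min at 37 °C, and lysed. Phospho-Akt Ser473 was read by HTRF as 665/615 ratio ×10^4.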
TSHR antagonist: antagonists of human thyroid stimulating hormone receptor; P16473; activity change, negative = inhibition, % at 11.5 µM; TSHR-expressing cells, TSH-stimulated cAMP HTRF, 2 h; hits give low values; 0.2% of 330,000 active; AID 504810;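 active means activity change below a set negative limit, meaning inhibition stronger than a set level, cut at about -70% in these data; inconclusive means activity change between two set negative limits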; further: on the % scale 0 is the no-effect control and ±100 the full control effect
Target sequence (P16473 whole entry, looked up): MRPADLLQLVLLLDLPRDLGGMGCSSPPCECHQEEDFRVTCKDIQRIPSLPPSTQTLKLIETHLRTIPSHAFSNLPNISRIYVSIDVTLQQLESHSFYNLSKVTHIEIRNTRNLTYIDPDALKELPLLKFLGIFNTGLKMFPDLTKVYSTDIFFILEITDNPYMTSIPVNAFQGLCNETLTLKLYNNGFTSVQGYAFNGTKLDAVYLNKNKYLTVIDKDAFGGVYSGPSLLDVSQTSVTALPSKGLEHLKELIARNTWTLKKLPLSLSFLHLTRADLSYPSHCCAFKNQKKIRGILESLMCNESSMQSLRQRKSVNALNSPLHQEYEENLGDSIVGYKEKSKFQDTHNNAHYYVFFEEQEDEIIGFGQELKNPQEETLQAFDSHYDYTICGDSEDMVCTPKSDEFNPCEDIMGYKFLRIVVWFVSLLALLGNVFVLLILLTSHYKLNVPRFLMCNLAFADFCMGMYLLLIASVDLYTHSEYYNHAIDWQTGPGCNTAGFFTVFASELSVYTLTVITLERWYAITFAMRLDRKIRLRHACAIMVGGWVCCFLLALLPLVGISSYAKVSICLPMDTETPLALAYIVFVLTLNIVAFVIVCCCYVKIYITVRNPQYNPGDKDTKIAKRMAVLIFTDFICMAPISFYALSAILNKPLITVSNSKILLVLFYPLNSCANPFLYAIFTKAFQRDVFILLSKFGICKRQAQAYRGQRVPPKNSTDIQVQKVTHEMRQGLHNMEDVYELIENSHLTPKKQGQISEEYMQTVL
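Antagonism was scored as loss of TSH-driven cAMP in TSHR cells, stimulated with 4nM TSH (EC80) for 2 hours at 37 deg C and detected by homogeneous HTRF competition immunoassay.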
Rango dissoc inh: inhibitors of RanGTP-induced Rango-importin beta complex dissociation; O95149+P62826; Biochemical FRET Rango-importin beta, RanGTP-induced dissociation; 0.071% of 340,000 active; AID 540253; Potency, µM (highest dose often 46.1 µM), without a hit: at the highest dose activity change, negative = inhibition; further: potency means the concentration at half of the fitted maximal effect; % of control where 0% means no effect; nearly all actives have a fitted effect of over 45% in size
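Compounds preincubate 5 min with complex of recombinant Rango and importin beta in PBS with 1 mM DTT. Ran (0.6 uM) loaded with 2 mM GTP plus 0.2 uM RCC1 starts dissociation; FRET is recorded 45 min later.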
Rango complex inh: inhibitors of Rango-importin beta complex formation; Q14974; Rango CFP/YFP FRET sensor + importin beta, 45 min; Potency, µM (titrated, usually from 92.2 µM), for inactives: top-dose inhibition of complex formation; 0.031% of 340,000 active;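 further: potency means the concentration at half of the fitted maximal effect; 0% = DMSO wells and 100% = buffer wells lacking importin beta; nearly all actives have a fitted effect of over 15% in size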
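FRET biosensor Rango (snurportin 1 IBB between N-terminal EYFP and C-terminal Cerulean), 50 nM in PBS/1 mM DTT/0.02% Tween-20/0.1% BSA, preincubated 5 min RT with compound; 0.125 microM importin beta added, 45 min RT, CFP/YFP FRET ratio read.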
p53 reactivator: re-activators of mutant p53; H1299 p53-A138V BP100-luciferase reporter, luminescence, 24 h; Potency, µM (highest dose often 92.2 µM), for inactives: top-dose activity change, positive = activation, most hits filed as activators; 0.063% of 320,000 active; AID 504706; active means well fitted activation curve with a large enough effect; inconclusive means small, poorly fitted or top-dose-only effect; inactive means no such curve, though single readings can be large or run the other way; further: potency means the concentration at half of the fitted maximal effect; % of control where 0% means no effect; nearly all actives have a fitted effect of over 45% in size
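H1299 (p53-null), stable ts p53-A138V + BP100-Luc; 1000 cells/well, Opti-MEM/10% FBS; cpd 4 pt, 1:5; 24 h, 37 deg C, 5% CO2; detection reagent 10 min RT; luminescence.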
* marks the source's active call; other numbers are inactive results; [ ] = dose if it differs, or a comment. An excerpt weighted towards active compounds, which were near 0.62% of everything screened. Unless noted, the call rests on the fitted dose curve.

Results for CCOC(=O)C1C(=O)NC(N2CCN(Cc3ccccc3)CC2)=NC1c1ccccc1 (configuration not stated) ?
pAkt inh: -86.6%*; TSHR antagonist: 21.7; Rango dissoc inh: -18.5%; Rango complex inh: 3.1%; p53 reactivator: -0.7%

How did O=C(CCCn1c(=O)c2ccccc2n(Cc2ccccc2)c1=O)NCc1ccco1 do in these assays?
pAkt inh: inactive; TSHR antagonist: -9.5; Rango dissoc inh: -16.0%; Rango complex inh: 1.6%; p53 reactivator: -0.3%

What do the screens show for `CC(C)CN=Cc1c(O)c([N+](=O)[O-])cc2oc3c(c12)CCCC3`?
pAkt inh: inactive; TSHR antagonist: -85.2*; Rango dissoc inh: -0.9%; Rango complex inh: -0.5%; p53 reactivator: 7.1%

What do the screens show for `Cc1cc2c(c(=O)o1)C1(C(=O)N(CC(=O)O)c3ccccc31)C(C#N)=C(N)O2` (configuration not stated)?
pAkt inh: inactive; TSHR antagonist: 8.8; Rango dissoc inh: 14.6µM*[inhibitor]; Rango complex inh: inconclusive; p53 reactivator: 8.1%

What do the screens show for `CCCc1cc(=O)oc2cc(OC(=O)CN3C(=O)NC4(CCCC4)C3=O)ccc12`?
pAkt inh: inactive; TSHR antagonist: 0.5; Rango dissoc inh: 11.6µM*; Rango complex inh: inconclusive; p53 reactivator: -2.0%

Results for N#Cc1c(NC(=O)CN2CCOCC2)oc(-c2ccccc2)c1-c1ccccc1 ?
pAkt inh: -107.5%*; TSHR antagonist: -2.8; Rango dissoc inh: -2.8%; Rango complex inh: -0.3%; p53 reactivator: -2.7%

Results for CCCCCOC(=O)C1=C(C)NC(=O)NC1c1ccccc1 (configuration not stated) ?
pAkt inh: inactive; TSHR antagonist: -6.2; Rango dissoc inh: -11.0%; Rango complex inh: 0.4%

Results for O=C(NC(Nc1nc2ccc([N+](=O)[O-])cc2s1)(C(F)(F)F)C(F)(F)F)c1ccccc1Cl ?
pAkt inh: inactive; TSHR antagonist: -83.2*; Rango dissoc inh: inconclusive; Rango complex inh: inconclusive; p53 reactivator: 0.9%

Results for Oc1ccccc1N1CCN(c2ccc3ccccc3n2)CC1 ?
pAkt inh: inactive; TSHR antagonist: -77.5*; Rango dissoc inh: -3.2%; Rango complex inh: 1.7%; p53 reactivator: inconclusive

Results for COc1cc(C(C(=O)NCc2ccccc2)N(C(=O)c2snc(C(N)=O)c2N)C2CCCC2)cc(OC)c1OC (configuration not stated) ?
pAkt inh: inactive; TSHR antagonist: -108.3*; Rango dissoc inh: inconclusive; Rango complex inh: -1.8%; p53 reactivator: -2.3%

Results for O=C(NCCc1cscn1)C1CCC(=O)N(Cc2ccc(Cl)cc2)C1 (configuration not stated) ?
pAkt inh: inactive; TSHR antagonist: 12.3; Rango dissoc inh: -0.8%; Rango complex inh: -0.6%; p53 reactivator: 7.6%

What do the screens show for `CCCn1c(SCC(=O)NCc2ccccc2)nnc1-c1ccncc1`?
pAkt inh: -115.0%*; TSHR antagonist: -3.7; Rango dissoc inh: -9.7%; Rango complex inh: 1.4%; p53 reactivator: 0.7%

What do the screens show for `N#Cc1cccc(C(=O)Nc2ccc(S(=O)(=O)Nc3nccs3)cc2)c1`?
pAkt inh: inactive; TSHR antagonist: 19.8; Rango dissoc inh: 9.2µM*; Rango complex inh: inconclusive; p53 reactivator: 5.2%

How did Cn1c(CSc2nc3ccccc3s2)nnc1SCC(=O)NCCCN1CCOCC1 do in these assays?
pAkt inh: -136.0%*; TSHR antagonist: -2.8; Rango dissoc inh: -10.9%; Rango complex inh: 1.2%; p53 reactivator: -1.2%

What do the screens show for `COc1cccc(-c2nc(CS(=O)(=O)CC(=O)N3CCCCC3)c(C)o2)c1`?
pAkt inh: inactive; TSHR antagonist: -96.9*; Rango dissoc inh: 9.6%; Rango complex inh: 1.2%; p53 reactivator: inconclusive

How did O=C(NC1(Cc2ccccc2)CCN(CCCc2ccccc2)C1=O)c1ccccc1 (configuration not stated) do in these assays?
pAkt inh: inactive; TSHR antagonist: 13.1; Rango dissoc inh: 3.4%; Rango complex inh: 0.8%; p53 reactivator: -7.5%

Results for Cc1ccc(CN2CCc3[nH]c(=S)[nH]c(=O)c3C2)cc1 ?
pAkt inh: inactive; TSHR antagonist: -2.9; Rango dissoc inh: -2.6%; Rango complex inh: -1.3%; p53 reactivator: -2.7%

What do the screens show for `O=c1[nH]c(=S)[nH]c2c1CN(Cc1ccc(F)cc1)CC2`?
pAkt inh: inactive; TSHR antagonist: -138.7*; Rango dissoc inh: -21.4%; Rango complex inh: -3.1%; p53 reactivator: -8.0%

What do the screens show for `COc1ccc(S(=O)(=O)N2CCOC2CNC(=O)C(=O)NCCc2ccc(S(N)(=O)=O)cc2)cc1` (configuration not stated)?
pAkt inh: inactive; TSHR antagonist: 38.7; Rango dissoc inh: -1.9%; Rango complex inh: 0.1%; p53 reactivator: 5.2%

How did S=C(NCCc1ccccc1)N1CCc2ccccc2C1 do in these assays?
pAkt inh: inactive; TSHR antagonist: 9.9; Rango dissoc inh: -6.4%; Rango complex inh: 1.4%; p53 reactivator: 7.3%

How did O=C(Nc1ccncc1)c1cc(F)cc(F)c1 do in these assays?
pAkt inh: inactive; TSHR antagonist: 0.6; Rango dissoc inh: -9.5%; Rango complex inh: 0.3%; p53 reactivator: -7.6%

Results for CCOc1cc(C)c(Cl)cc1S(=O)(=O)N1CCCC1 ?
pAkt inh: -118.6%*; TSHR antagonist: -3.2; Rango dissoc inh: 0.1%; Rango complex inh: 0.9%; p53 reactivator: 0.6%

How did CCC(=O)Nc1nn(C)c2nc3c(C)cccc3cc12 do in these assays?
pAkt inh: -113.2%*; TSHR antagonist: 0.6; Rango dissoc inh: inconclusive; Rango complex inh: inconclusive; p53 reactivator: -13.8%

How did Cc1cccc(-n2c(O)c(C=NCCCN3CCOCC3)c3ccccc3c2=O)c1 do in these assays?
pAkt inh: -120.5%*; TSHR antagonist: 4.6; Rango dissoc inh: -0.6%; Rango complex inh: -0.1%; p53 reactivator: -7.1%

Results for COC(=O)c1[nH]c2ccc(C)cc2c1NS(=O)(=O)c1ccc(F)c(C)c1 ?
pAkt inh: inactive; TSHR antagonist: -0.5; Rango dissoc inh: -2.5%; Rango complex inh: 0.7%; p53 reactivator: -3.9%

Results for O=C(O)c1cccc(NC2=C(Cl)C(=O)c3ccccc3C2=O)c1 ?
pAkt inh: inactive; TSHR antagonist: -83.4*; Rango dissoc inh: 18.4%; Rango complex inh: 0.1%; p53 reactivator: -10.4%

How did Cc1cc(C(=O)N2CCN(S(C)(=O)=O)CC2)sc1-c1ccccc1 do in these assays?
pAkt inh: -82.2%*; TSHR antagonist: -12.5; Rango dissoc inh: -4.4%; Rango complex inh: 10.1%; p53 reactivator: 6.0%

How did CC(=O)Oc1cc2c(C(C)=O)coc2c2ccccc12 do in these assays?
pAkt inh: -144.4%*; TSHR antagonist: -6.8; Rango dissoc inh: -0.7%; Rango complex inh: 0.5%; p53 reactivator: 27.1%

Source: PubChem
